Tests used:
Assay in all cases: DAPPL (digital affinity profiling via proximity ligation, sequencing); 10 mM Tris-HCl pH 7.5, 50 mM NaCl, 1 mM DTT, 4% glycerol, room temperature, 30 min; GST-TFs on glutathione beads, 16-mer random dsDNA library, 0.1% formaldehyde crosslink after washing; high values mean tight binding
[1] = molecular target: T1, FLI1 (Homo sapiens, UniProt Q01543 1-452); conditions: protein: recombinant; tags: N-terminal GST; dsDNA, one strand shown
T1 sequence: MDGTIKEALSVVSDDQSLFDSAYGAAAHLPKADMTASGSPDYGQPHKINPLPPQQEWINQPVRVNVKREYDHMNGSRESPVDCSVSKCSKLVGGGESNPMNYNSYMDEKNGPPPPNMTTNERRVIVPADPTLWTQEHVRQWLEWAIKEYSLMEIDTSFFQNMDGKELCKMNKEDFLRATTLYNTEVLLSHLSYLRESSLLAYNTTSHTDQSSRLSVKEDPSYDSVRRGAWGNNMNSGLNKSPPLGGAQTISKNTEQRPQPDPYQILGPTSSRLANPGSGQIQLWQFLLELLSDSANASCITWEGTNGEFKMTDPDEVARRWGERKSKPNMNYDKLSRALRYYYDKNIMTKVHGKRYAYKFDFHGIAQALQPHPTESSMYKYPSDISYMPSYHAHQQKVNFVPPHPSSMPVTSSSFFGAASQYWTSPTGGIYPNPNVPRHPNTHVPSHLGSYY
Summary of the method: (§1)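 In yeast, human transcription factors were expressed with a GST fusion, then pulled down on glutathione beads and given DNA barcodes. Pooled with a tag-only sample, they were exposed to 200 nmole of a 16-mer random double-stranded DNA library (Tris/NaCl/DTT/glycerol buffer, room temperature, 30 min), washed, crosslinked with 0.1% formaldehyde, proximity-ligated using BsaI/T4 ligase for 1 h at 37 °C, PCR-amplified and read on an Illumina NextSeq500. Each hexamer's frequency of reads for a factor, divided by the matching frequency for the tag-only sample, gives the binding signal.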

[2] = molecular target: T2, ELK1 (Homo sapiens, UniProt P19419 1-428); conditions: protein: recombinant; tags: N-terminal GST; dsDNA, one strand shown
T2 sequence: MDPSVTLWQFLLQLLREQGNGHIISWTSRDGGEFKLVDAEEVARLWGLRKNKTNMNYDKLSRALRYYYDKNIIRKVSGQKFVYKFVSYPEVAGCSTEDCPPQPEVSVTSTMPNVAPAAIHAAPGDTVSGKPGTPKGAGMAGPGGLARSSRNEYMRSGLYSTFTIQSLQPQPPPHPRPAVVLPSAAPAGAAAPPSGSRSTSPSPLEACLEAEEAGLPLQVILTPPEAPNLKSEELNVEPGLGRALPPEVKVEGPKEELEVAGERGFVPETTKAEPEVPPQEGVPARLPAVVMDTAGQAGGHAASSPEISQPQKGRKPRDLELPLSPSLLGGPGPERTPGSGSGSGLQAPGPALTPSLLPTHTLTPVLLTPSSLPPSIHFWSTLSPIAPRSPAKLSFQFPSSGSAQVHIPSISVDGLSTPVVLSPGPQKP
Summary of the method: as §1

[3] = molecular target: T3, GABPA (Homo sapiens, UniProt Q06546 1-454); conditions: protein: recombinant; tags: N-terminal GST; dsDNA, one strand shown
T3 sequence: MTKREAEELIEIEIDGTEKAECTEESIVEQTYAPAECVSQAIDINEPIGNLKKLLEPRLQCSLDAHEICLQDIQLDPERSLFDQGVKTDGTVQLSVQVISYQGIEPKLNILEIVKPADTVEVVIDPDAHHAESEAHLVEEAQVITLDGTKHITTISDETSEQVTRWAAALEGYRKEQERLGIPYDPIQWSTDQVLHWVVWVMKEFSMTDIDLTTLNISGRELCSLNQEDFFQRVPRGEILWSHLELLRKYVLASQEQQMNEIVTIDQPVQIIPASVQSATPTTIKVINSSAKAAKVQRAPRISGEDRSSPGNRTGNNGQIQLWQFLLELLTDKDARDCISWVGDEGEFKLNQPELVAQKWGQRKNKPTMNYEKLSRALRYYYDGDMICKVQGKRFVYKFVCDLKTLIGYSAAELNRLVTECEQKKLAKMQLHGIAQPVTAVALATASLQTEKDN
Summary of the method: as §1

[4] = molecular target: T4, ERG (Homo sapiens, UniProt P11308 1-479); conditions: protein: recombinant; tags: N-terminal GST; dsDNA, one strand shown
T4 sequence: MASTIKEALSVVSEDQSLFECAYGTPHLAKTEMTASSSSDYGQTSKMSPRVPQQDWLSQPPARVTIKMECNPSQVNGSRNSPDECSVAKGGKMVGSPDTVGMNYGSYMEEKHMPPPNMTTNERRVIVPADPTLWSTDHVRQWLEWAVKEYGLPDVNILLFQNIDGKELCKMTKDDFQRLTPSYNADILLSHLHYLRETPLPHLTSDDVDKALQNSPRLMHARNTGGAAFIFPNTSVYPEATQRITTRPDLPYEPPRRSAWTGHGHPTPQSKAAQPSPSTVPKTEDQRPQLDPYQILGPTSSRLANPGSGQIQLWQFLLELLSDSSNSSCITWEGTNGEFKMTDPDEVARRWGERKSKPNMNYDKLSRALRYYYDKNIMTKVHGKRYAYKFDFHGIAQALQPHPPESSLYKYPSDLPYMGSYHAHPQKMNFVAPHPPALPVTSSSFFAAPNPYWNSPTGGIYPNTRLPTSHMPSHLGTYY
Summary of the method: as §1

[5] = molecular target: ELF1 (Homo sapiens, UniProt P32519 1-619); conditions: protein: recombinant; tags: N-terminal GST; dsDNA, one strand shown
Summary of the method: as §1

[6] = molecular target: T5, EHF (Homo sapiens, UniProt Q9NZC4 1-300); conditions: protein: recombinant; tags: N-terminal GST; dsDNA, one strand shown
T5 sequence: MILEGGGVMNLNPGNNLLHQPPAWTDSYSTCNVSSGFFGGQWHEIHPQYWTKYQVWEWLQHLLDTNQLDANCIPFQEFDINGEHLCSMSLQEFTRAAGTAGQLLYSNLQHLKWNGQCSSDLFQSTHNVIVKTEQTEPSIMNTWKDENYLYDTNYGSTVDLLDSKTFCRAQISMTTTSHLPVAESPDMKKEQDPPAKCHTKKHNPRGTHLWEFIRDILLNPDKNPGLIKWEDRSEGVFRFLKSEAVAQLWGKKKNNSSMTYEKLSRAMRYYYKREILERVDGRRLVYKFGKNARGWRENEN
Summary of the method: as §1

[7] = molecular target: SPI1 (Homo sapiens, UniProt P17947 1-270); conditions: protein: recombinant; tags: N-terminal GST; dsDNA, one strand shown
Summary of the method: as §1

[8] = molecular target: SPIB (Homo sapiens, UniProt Q01892 1-262); conditions: protein: recombinant; tags: N-terminal GST; dsDNA, one strand shown
Summary of the method: as §1

[9] = molecular target: T6, FEV (Homo sapiens, UniProt Q99581 1-238); conditions: protein: recombinant; tags: N-terminal GST; dsDNA, one strand shown
T6 sequence: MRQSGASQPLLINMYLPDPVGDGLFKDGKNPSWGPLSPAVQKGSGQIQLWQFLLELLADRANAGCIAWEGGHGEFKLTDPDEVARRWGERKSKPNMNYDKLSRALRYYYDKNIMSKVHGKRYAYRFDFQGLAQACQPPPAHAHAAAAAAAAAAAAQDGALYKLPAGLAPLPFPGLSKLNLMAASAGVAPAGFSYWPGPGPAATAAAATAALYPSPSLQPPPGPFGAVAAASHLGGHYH
Summary of the method: as §1

[10] = molecular target: ETV5 (Homo sapiens, UniProt P41161 1-510); conditions: protein: recombinant; tags: N-terminal GST; dsDNA, one strand shown
Summary of the method: as §1

[11] = molecular target: HSF1 (Homo sapiens, UniProt Q00613 1-529); conditions: protein: recombinant; tags: N-terminal GST; chain copies: 3; dsDNA, one strand shown
Summary of the method: as §1

[12] = molecular target: ELF4 (Homo sapiens, UniProt Q99607 1-663); conditions: protein: recombinant; tags: N-terminal GST; dsDNA, one strand shown
Summary of the method: as §1

[13] = molecular target: T7, ELK4 (Homo sapiens, UniProt P28324-2 1-405); conditions: protein: recombinant; tags: N-terminal GST; dsDNA, one strand shown
T7 sequence: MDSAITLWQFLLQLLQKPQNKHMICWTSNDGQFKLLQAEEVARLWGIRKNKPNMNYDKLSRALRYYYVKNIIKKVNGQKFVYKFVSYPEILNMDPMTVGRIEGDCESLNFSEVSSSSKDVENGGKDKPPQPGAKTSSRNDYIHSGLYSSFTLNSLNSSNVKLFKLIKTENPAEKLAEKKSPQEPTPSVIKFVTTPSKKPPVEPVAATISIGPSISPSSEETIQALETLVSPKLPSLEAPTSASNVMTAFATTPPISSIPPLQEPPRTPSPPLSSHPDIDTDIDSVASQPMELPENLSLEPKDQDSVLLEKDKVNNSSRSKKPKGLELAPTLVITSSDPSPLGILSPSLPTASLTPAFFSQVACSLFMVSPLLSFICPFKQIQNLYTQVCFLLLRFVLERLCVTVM
Summary of the method: as §1

[14] = molecular target: T8, ETV2 (Homo sapiens, UniProt O00321 1-342); conditions: protein: recombinant; tags: N-terminal GST; dsDNA, one strand shown
T8 sequence: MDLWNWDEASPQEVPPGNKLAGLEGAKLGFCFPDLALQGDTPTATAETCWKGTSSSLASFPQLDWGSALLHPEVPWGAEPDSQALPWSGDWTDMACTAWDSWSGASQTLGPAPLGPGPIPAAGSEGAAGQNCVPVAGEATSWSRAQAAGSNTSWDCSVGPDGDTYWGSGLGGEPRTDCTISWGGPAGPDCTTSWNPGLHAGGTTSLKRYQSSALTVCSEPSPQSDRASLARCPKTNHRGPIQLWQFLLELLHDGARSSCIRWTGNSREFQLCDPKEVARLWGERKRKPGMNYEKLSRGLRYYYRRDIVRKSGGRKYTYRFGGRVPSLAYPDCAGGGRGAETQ
Summary of the method: as §1

[15] = molecular target: CRX (Homo sapiens, UniProt O43186 1-299); conditions: protein: recombinant; tags: N-terminal GST; dsDNA, one strand shown
Summary of the method: as §1

[16] = molecular target: ETV1 (Homo sapiens, UniProt P50549 1-477); conditions: protein: recombinant; tags: N-terminal GST; dsDNA, one strand shown
Summary of the method: as §1

[17] = molecular target: T9, ELF3 (Homo sapiens, UniProt P78545 1-371); conditions: protein: recombinant; tags: N-terminal GST; dsDNA, one strand shown
T9 sequence: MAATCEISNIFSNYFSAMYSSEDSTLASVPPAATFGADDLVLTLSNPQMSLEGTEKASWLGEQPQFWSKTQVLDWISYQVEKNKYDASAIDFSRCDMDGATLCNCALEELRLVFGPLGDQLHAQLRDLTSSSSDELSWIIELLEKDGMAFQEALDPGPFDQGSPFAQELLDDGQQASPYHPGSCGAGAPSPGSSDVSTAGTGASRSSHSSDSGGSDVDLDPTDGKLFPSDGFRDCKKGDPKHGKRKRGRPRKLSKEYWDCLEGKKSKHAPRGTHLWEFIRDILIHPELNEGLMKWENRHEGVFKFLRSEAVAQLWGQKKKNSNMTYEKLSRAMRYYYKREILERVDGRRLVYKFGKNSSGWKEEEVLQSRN
Summary of the method: as §1

Sequence of ETV1 (P50549 whole entry): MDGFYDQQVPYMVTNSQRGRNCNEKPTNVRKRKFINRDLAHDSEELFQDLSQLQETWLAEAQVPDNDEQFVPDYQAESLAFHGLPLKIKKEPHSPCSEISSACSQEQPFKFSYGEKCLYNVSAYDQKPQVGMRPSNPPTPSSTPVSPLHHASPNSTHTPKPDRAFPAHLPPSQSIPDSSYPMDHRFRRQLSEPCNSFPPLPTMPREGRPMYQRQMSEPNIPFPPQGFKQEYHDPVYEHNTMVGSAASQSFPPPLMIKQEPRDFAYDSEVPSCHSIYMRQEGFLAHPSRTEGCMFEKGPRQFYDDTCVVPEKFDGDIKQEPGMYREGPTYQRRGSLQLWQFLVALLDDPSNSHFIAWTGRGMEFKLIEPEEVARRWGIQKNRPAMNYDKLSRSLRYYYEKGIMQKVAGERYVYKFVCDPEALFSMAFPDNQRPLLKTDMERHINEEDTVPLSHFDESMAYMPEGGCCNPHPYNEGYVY
Sequence of HSF1 (Q00613 whole entry): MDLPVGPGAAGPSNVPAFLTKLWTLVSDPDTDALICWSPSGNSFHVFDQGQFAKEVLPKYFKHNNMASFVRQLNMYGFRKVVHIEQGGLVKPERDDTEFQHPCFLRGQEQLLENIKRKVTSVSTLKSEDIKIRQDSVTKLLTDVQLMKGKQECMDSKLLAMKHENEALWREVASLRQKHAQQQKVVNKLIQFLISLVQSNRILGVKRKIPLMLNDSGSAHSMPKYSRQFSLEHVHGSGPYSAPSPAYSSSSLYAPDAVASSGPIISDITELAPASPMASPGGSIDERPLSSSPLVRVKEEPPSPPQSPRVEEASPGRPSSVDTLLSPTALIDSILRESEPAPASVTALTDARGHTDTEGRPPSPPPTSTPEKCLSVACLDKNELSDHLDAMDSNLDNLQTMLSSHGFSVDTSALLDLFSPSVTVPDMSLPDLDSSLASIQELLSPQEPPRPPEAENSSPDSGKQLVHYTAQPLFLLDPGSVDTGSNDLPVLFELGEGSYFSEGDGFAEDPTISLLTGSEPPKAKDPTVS
Sequence of ELF4 (Q99607 whole entry): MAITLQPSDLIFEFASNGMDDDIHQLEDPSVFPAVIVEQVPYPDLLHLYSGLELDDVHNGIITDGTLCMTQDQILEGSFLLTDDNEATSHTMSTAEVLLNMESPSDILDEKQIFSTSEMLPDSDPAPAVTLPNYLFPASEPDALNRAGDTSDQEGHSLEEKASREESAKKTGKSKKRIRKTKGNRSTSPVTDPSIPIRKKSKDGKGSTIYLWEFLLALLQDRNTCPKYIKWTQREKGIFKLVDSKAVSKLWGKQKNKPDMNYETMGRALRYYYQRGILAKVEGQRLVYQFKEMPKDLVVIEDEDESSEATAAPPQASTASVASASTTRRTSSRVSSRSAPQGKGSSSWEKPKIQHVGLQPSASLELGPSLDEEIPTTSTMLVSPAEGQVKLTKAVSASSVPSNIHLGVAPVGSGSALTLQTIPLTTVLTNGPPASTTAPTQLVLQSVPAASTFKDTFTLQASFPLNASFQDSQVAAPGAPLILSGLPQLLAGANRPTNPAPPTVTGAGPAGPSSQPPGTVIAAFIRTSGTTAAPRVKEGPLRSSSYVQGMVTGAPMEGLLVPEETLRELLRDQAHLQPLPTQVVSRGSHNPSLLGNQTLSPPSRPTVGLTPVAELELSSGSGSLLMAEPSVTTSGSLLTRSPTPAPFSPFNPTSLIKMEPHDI
Sequence of ELF1 (P32519 whole entry): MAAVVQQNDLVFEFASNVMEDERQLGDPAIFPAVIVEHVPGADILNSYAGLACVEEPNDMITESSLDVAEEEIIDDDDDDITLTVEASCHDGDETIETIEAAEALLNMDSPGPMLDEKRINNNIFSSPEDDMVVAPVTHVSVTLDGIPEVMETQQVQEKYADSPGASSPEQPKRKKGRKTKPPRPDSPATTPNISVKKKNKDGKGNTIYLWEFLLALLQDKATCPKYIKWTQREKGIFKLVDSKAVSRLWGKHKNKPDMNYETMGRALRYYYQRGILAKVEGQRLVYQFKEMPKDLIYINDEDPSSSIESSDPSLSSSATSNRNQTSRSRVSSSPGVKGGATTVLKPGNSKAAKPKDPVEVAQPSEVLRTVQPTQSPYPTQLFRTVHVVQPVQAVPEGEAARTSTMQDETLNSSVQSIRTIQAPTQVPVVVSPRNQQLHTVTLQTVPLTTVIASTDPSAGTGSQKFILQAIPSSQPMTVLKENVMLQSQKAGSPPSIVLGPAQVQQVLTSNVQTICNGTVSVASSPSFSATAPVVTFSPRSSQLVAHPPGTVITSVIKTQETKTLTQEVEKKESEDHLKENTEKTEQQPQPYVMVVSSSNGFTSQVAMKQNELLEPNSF
Sequence of SPIB (Q01892 whole entry): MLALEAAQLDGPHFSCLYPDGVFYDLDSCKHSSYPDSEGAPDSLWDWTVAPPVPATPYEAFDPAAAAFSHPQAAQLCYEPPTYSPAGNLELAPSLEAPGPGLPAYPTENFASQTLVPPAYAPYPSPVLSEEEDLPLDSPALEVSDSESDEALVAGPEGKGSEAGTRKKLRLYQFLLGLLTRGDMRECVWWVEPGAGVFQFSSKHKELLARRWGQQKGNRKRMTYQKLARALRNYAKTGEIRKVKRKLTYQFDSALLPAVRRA
Sequence of ETV5 (P41161 whole entry): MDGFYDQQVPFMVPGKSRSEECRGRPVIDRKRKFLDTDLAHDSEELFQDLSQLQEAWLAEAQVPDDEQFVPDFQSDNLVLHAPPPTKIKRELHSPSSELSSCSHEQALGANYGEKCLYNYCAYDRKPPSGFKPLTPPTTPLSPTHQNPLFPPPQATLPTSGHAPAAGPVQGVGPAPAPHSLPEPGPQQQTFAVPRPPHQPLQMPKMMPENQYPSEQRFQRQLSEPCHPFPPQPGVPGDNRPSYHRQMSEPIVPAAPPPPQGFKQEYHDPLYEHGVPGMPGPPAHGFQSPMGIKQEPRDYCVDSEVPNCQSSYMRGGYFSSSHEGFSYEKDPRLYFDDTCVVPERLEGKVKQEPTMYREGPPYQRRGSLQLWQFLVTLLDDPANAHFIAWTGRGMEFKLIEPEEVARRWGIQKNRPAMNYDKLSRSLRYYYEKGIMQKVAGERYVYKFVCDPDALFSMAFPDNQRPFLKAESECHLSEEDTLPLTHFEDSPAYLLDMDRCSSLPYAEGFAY
Sequence of CRX (O43186 whole entry): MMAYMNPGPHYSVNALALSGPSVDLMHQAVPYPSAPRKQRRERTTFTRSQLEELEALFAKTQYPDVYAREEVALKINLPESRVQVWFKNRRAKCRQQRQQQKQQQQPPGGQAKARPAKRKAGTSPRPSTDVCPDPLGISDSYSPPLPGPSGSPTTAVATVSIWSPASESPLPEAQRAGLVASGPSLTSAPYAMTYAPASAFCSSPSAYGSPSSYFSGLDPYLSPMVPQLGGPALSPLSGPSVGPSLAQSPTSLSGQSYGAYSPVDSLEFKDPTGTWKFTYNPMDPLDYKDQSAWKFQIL

| Sequence | binding signal [1] | binding signal [2] | binding signal [3] | binding signal [4] | binding signal [5] | binding signal [6] | binding signal [7] | binding signal [8] | binding signal [9] | binding signal [10] | binding signal [11] | binding signal [12] | binding signal [13] | binding signal [14] | binding signal [15] | binding signal [16] | binding signal [17] |
| --- | --- | --- | --- | --- | --- | --- | --- | --- | --- | --- | --- | --- | --- | --- | --- | --- | --- |
| GGTATA | 1.04 fold enrichment (6-mer frequency, TF over GST control) | 1.16 fold enrichment (6-mer frequency, TF over GST control) | 1.02 fold enrichment (6-mer frequency, TF over GST control) | 1.05 fold enrichment (6-mer frequency, TF over GST control) | 1.09 fold enrichment (6-mer frequency, TF over GST control) | 1.11 fold enrichment (6-mer frequency, TF over GST control) | 1.07 fold enrichment (6-mer frequency, TF over GST control) | 1.06 fold enrichment (6-mer frequency, TF over GST control) | 1.08 fold enrichment (6-mer frequency, TF over GST control) | 1.1 fold enrichment (6-mer frequency, TF over GST control) | 1.08 fold enrichment (6-mer frequency, TF over GST control) | 1.08 fold enrichment (6-mer frequency, TF over GST control) | 1.1 fold enrichment (6-mer frequency, TF over GST control) | 1.05 fold enrichment (6-mer frequency, TF over GST control) | 1.02 fold enrichment (6-mer frequency, TF over GST control) | 1.11 fold enrichment (6-mer frequency, TF over GST control) | – |
| TCGATG | 1.04 fold enrichment (6-mer frequency, TF over GST control) | 1.14 fold enrichment (6-mer frequency, TF over GST control) | 1.12 fold enrichment (6-mer frequency, TF over GST control) | 1.06 fold enrichment (6-mer frequency, TF over GST control) | 1.11 fold enrichment (6-mer frequency, TF over GST control) | 1.09 fold enrichment (6-mer frequency, TF over GST control) | 1.17 fold enrichment (6-mer frequency, TF over GST control) | 1.06 fold enrichment (6-mer frequency, TF over GST control) | – | 1.11 fold enrichment (6-mer frequency, TF over GST control) | 1.26 fold enrichment (6-mer frequency, TF over GST control) | 1.2 fold enrichment (6-mer frequency, TF over GST control) | 1.09 fold enrichment (6-mer frequency, TF over GST control) | 1.03 fold enrichment (6-mer frequency, TF over GST control) | – | 1.11 fold enrichment (6-mer frequency, TF over GST control) | 1.1 fold enrichment (6-mer frequency, TF over GST control) |

Source: publication PMC7862700, “An all-to-all approach to the identification of sequence-specific readers for epigenetic DNA modifications on cytosine”
